Experimental data taken from PubChem BioAssay.
Values without a mark were called inactive. Calls of active or inactive are those of the source.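 Rule for the calls, unless noted: active = mean inhibition over 43.08%, the solvent-only control mean plus 3 SD; inactive = the rest.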

How the values were obtained:
[1] = target: Protein phosphatase methylesterase 1 (Homo sapiens) (UniProt Q9Y570); test: PME-1 inhibitor activity retest, confirmation, biochemical, fluorescence polarization, FP-Rh probe, triplicate (AID 2171;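 active = inhibition above the hit cutoff set in the earlier primary screen, cut at about 27% in these data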;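 note: 0% = enzyme with DMSO and 100% = wells lacking PME-1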); details: recombinant PME-1, FP-Rh probe fluorescence polarization; at 5.9 µM; hits give high values
[2] = target: Nuclear receptor coactivator 1 (Homo sapiens) (UniProt Q15788); test: SRC1 coactivator transcriptional activity inhibitors, confirmation, cell-based, luminescence, quadruplicate (AID 588820;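 active = mean inhibition above 46.68%, the untreated control wells mean plus 3 SD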;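 note: 0% = DMSO wells and 100% = gossypol 36 µM treated wells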); details: HEK293 GAL4-SRC1 luciferase reporter, at 3.6 µM, hits give high values
[3] = VP16 transactivation inhibitors, counter-screen for SRC1 inhibitor project, cell-based, luminescence, high throughput (AID 588824; in the data active = inhibition above about 25%); details: cell-based VP16 transactivation luciferase luminescence; at 3.6 µM; hits give high values
[4] = target: Nuclear receptor coactivator 3 (Homo sapiens) (UniProt Q9Y6Q9); test: SRC3 coactivator transcriptional activity inhibitors, confirmation, cell-based, luminescence, quadruplicate (AID 588792); details: HEK293 GAL4-SRC3 luciferase reporter, at 3.6 µM, hits give high values;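 note: 0% = DMSO treated cells and 100% = gossypol at 36 µM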
[5] = system: transactivating tegument protein VP16 (Human herpesvirus 1), Gal4-VP16 luciferase reporter; test: VP16 transactivation inhibitors, counter-screen for SRC3 inhibitor project, cell-based, luminescence, high throughput (AID 588794; in the data active = inhibition above about 30%); details: mammalian cells, VP16-driven luciferase reporter luminescence; at 3.6 µM; hits give high values

Nuclear receptor coactivator 1 (Homo sapiens), sequence (Q15788 whole entry, looked up, the tested form may be a part): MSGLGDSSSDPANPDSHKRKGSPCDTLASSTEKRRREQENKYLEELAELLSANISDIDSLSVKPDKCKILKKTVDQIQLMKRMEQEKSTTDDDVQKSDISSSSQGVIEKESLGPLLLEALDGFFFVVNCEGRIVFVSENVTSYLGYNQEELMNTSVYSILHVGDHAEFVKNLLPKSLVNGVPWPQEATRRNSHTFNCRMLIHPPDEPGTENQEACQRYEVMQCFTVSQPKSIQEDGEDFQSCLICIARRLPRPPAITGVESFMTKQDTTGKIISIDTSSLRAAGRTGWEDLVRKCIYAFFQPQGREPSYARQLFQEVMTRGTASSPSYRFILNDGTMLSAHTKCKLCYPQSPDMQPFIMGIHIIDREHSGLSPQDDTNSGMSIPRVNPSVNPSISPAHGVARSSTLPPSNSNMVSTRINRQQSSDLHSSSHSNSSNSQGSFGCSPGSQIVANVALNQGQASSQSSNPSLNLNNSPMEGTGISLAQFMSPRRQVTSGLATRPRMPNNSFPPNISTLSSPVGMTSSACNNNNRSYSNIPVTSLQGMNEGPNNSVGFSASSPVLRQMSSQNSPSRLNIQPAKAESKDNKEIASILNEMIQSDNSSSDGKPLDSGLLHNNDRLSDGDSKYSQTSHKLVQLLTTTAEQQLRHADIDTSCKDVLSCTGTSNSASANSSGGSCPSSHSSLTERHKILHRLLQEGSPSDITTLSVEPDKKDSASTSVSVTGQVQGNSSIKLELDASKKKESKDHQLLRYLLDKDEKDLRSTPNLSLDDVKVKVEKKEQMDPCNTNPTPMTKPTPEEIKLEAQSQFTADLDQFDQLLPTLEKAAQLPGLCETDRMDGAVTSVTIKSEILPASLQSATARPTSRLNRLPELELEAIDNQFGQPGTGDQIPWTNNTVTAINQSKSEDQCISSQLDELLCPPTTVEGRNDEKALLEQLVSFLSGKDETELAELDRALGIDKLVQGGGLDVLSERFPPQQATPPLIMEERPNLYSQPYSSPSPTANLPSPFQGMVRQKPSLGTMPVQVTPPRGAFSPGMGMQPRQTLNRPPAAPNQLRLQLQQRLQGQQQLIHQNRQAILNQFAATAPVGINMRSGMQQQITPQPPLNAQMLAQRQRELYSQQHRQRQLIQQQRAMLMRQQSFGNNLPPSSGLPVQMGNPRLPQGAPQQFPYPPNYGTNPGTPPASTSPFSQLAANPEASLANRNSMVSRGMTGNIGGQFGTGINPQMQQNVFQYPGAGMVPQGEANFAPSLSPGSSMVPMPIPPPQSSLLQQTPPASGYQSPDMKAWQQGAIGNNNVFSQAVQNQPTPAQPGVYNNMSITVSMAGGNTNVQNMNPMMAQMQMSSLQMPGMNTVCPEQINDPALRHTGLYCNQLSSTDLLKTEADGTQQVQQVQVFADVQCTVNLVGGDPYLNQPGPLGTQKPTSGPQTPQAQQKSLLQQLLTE
Nuclear receptor coactivator 3 (Homo sapiens), sequence (Q9Y6Q9 whole entry, looked up, the tested form may be a part): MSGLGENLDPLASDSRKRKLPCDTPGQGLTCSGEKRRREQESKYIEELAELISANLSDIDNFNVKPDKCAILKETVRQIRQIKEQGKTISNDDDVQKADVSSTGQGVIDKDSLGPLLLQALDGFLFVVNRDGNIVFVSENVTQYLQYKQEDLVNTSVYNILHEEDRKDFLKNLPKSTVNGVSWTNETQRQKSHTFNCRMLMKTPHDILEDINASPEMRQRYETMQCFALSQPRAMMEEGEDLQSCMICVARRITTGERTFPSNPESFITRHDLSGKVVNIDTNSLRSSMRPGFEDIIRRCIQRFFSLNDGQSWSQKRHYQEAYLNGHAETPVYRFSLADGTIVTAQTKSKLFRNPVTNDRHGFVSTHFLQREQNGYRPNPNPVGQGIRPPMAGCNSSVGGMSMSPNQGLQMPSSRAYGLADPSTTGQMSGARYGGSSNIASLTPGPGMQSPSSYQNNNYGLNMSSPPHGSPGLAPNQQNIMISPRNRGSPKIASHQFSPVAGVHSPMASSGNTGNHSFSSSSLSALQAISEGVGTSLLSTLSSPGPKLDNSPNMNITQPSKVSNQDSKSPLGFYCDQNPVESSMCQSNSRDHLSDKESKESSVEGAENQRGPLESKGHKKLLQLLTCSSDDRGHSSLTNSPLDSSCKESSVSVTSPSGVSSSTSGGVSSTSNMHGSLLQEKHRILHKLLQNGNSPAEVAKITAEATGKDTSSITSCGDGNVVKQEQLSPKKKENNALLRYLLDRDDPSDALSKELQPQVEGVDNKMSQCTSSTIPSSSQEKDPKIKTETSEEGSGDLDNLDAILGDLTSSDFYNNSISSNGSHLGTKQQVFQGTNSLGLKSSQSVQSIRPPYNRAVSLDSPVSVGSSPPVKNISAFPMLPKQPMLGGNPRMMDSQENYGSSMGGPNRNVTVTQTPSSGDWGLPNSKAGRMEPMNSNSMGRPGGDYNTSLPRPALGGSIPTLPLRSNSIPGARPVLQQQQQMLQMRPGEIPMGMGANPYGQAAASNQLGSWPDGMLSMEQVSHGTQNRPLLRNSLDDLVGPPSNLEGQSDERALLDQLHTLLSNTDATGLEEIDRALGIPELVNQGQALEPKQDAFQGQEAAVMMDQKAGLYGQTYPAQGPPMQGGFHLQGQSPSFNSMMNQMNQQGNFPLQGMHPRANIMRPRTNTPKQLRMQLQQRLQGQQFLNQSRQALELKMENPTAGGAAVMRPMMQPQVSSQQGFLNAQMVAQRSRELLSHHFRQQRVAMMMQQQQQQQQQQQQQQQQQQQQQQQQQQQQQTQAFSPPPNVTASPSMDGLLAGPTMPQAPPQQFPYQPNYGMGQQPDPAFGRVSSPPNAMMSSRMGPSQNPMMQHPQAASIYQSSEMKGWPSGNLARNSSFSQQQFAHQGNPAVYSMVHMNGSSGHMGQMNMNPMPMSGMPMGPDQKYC
Protein phosphatase methylesterase 1 (Homo sapiens), sequence (Q9Y570 whole entry, looked up, the tested form may be a part): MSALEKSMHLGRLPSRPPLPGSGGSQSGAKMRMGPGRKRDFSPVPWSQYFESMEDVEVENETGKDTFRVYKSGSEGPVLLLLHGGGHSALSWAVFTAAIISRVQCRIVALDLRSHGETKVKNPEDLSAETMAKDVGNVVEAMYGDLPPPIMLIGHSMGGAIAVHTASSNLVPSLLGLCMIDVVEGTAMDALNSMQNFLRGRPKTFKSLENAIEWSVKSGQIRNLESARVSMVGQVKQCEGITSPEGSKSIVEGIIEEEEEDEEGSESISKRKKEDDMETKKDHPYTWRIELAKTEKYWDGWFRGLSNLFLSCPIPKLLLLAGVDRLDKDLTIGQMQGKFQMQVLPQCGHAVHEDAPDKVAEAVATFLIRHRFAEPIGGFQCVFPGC

Row | SMILES | inhibition [1] | inhibition [2] | inhibition [3] | inhibition [4] | inhibition [5]
1 | CNc1ccc2nc3ccccc3[n+](C)c2c1 | 61.7% (active) | -4.23% | 3.25% | – | –
2 | Cc1cc(C)n(-c2ccc(NN=C(C#N)C#N)cc2)n1 | – | – | – | 43.3% (active) | 61.8% (active)
3 | COc1ccc(-n2c(/C=C/c3ccc(O)c(O)c3)nc3ccccc3c2=O)cc1 | -10.6% | – | – | – | –
4 | O=C1/C(=C/c2ccccc2)C[C@@]2(O)[C@H]3Cc4ccc(O)c5c4[C@@]2(CCN3CC2CC2)C1O5 (some centres undefined) | – | 85.4% (active) | 73.2% (active) | 92.8% (active) | 73.1% (active)
5 | CNC(=O)c1cccn(Cc2cccc(C(F)(F)F)c2)c1=O | – | -26.7% | -25.9% | 19.5% | -23.9%
6 | O=c1[nH]c2ccccc2n1C1CCN(C(CCc2ccccc2)c2nnnn2Cc2ccccc2)CC1 (centres undefined) | – | 12% | 36.7% (active) | 34.6% | 40.3% (active)
7 | O=c1[nH]c2ccccc2n1C1CCN(C(c2ccccc2)c2nnnn2-c2ccc3c(c2)OCCO3)CC1 (centres undefined) | – | -15.1% | 16.1% | 41.3% | 14.1%
8 | Cc1cc2c(C(C)C)c(O)c(O)c(C=O)c2c(O)c1-c1c(C)cc2c(C(C)C)c(O)c(O)c(C=O)c2c1O | – | – | – | 5.58% | 22.2%
9 | COc1ccc(-n2c(O)c(C(C)=NCCCn3ccnc3)c(=O)[nH]c2=O)cc1 | – | – | – | 31.6% | 32.6% (active)
10 | C=C1C(=O)[C@@]23C[C@H]4[C@@H]5[C@@]6(C)CCC[C@@]57[C@@H]2[C@@H](O)[C@@H]1C[C@H]3[C@H]7N4C6 | – | 26.6% | 20.9% | 3.71% | 22%
11 | Cc1c(C(=O)N2CCC3(CC2)OCCO3)sc2ncnc(N3CCN(c4ccccn4)CC3)c12 | – | – | – | -7.87% | -13.2%
12 | CCN(CCCl)c1cc(CN(C)C)cc(NC(=O)c2ccc(C(=O)Nc3cc(CN(C)C)cc(N(CC)CCCl)c3)cc2)c1 | – | – | – | 94.8% (active) | 92% (active)
13 | Cc1ccc(N=C(/N=C(\N)N[N+](=O)[O-])Nc2ccc(C)cc2)cc1 | – | – | – | -0.99% | 1.74%
14 | N=c1c2c(n(Cc3ccc(Cl)cc3Cl)c3c1CCC3)CCCC2 | – | 41.2% | 63.4% (active) | 43.5% (active) | 62.9% (active)
15 | CC(=C1C(=O)c2ccccc2C1=O)N1CCN(CCN=Cc2c(O)n(C)c(=O)n(C)c2=O)CC1 | – | – | – | -8.5% | -5.29%
16 | COC(=O)[C@@H]1[C@@H](C(=O)OC)C2(c3ccccc3-c3ccccc32)N(c2ccc(Cl)cc2)N1C#N | – | – | – | -0.96% | 30.6% (active)
17 | CC(C)[C@H]1C(=O)O[C@H](C(C)C)C(=O)N(C)[C@@H](C(C)C)C(=O)O[C@H](C(C)C)C(=O)N(C)[C@@H](C(C)C)C(=O)O[C@H](C(C)C)C(=O)N1C | – | 59.5% (active) | 84.9% (active) | 75% (active) | 86.1% (active)
18 | CCCNC(=O)N1[C@H]2CC[C@@H]1C(C(=O)OC)=C(c1ccc(OC(F)(F)F)cc1)C2 | – | – | – | 14.2% | -7.81%
19 | CC1=CC2/C=C(\C)CCC(O)C(O)/C=C/C(=O)C23C(=O)NC(CC(C)C)C3C1C (centres undefined) | – | – | – | 36% | 54.8% (active)
20 | O=c1[nH]c2ccccc2n1C1CCN(C(c2nnnn2Cc2ccccc2)C2CC2)CC1 (centres undefined) | – | – | – | 22.8% | 20.9%
21 | CCCCCCCn1c(=O)c(C(=O)Nc2cnccn2)c(O)c2ccccc21 | – | – | – | -22.1% | -5.22%
22 | O=c1[nH]c2ccccc2n1C1CCN(C(CCc2ccccc2)c2nnnn2-c2ccc3c(c2)OCCO3)CC1 (centres undefined) | – | – | – | 30.3% | 48.9% (active)
23 | CNC(=O)c1cccn(Cc2cc(C(F)(F)F)cc(C(F)(F)F)c2)c1=O | – | 10.9% | 3.5% | 28.4% | 11%
24 | CCCc1nc2ccc(Br)cc2c(=O)n1-c1ccc([N+](=O)[O-])c(C(F)(F)F)c1 | – | 13.3% | 14.8% | -13% | 11.2%
25 | O=c1[nH]c2ccccc2n1C1CCN(C(CCc2ccccc2)c2nnnn2C2CCCC2)CC1 (centres undefined) | – | -2.66% | 10.8% | 23.4% | 7.82%
26 | O=c1[nH]c2ccccc2n1C1CCN(C(c2nnnn2-c2ccc3c(c2)OCCO3)C2CC2)CC1 (centres undefined) | – | -8.7% | 22% | 25.1% | 23.5%
